Source: PubChem BioAssay (NCI)
The panel holds about 79,000 compounds, 15% with a hit somewhere; the sample as a whole holds those more often. A number with no mark means an inactive call. Activity calls are given as the source filed them. Cut-off read from the data, not from the text of the source: active = growth inhibition above about 70%; inactive = the rest.

Test: NCI Yeast Anticancer Drug Screen. Data for the CLN2oe strain (AID 163);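 note: 0% = growth of vehicle-only control cultures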
Conditions: S. cerevisiae CLN2oe strain, active compounds read high
Experimental: Growth inhibition of yeast strains with defined genetic alterations is measured as a screen for potential anti-cancer activity. Selected strains with alterations in DNA damage repair or cell cycle control were exposed to compounds and growth inhibition was measured relative to vehicle treated controls. The strain used in this assay is CLN2oe

## CCC(C)COC(=O)c1ccc(N=Cc2ccc(C=Nc3ccc(C(=O)OCC(C)CC)cc3)cc2)cc1 (stereo not given)
At 1.2 µM
  growth inhibition: 0%
At 3.7 µM
  growth inhibition: 0%
At 11.0 µM
  growth inhibition: 6%
At 33.0 µM
  growth inhibition: -1%
At 100.0 µM
  growth inhibition: 0%

## COc1cc2c(cc1[N+](=O)[O-])C(=O)C(Br)(Br)CCC2
At 1.2 µM
  growth inhibition: 21%
At 3.7 µM
  growth inhibition: 21%
At 11.0 µM
  growth inhibition: 55%
At 33.0 µM
  growth inhibition: 98% (active)
At 100.0 µM
  growth inhibition: 93% (active)

## O=C(/C=C/c1cccc(Br)c1)c1cccs1
At 1.2 µM
  growth inhibition: 9%
At 3.7 µM
  growth inhibition: 10%
At 11.0 µM
  growth inhibition: 84% (active)
At 33.0 µM
  growth inhibition: 98% (active)
At 100.0 µM
  growth inhibition: 96% (active)

## S=C(S)NN1CCOCC1
At 1.2 µM
  growth inhibition: 57%
At 3.7 µM
  growth inhibition: 31%
At 11.0 µM
  growth inhibition: 29%
At 33.0 µM
  growth inhibition: 27%
At 100.0 µM
  growth inhibition: 42%

## [O-][n+]1c2ccc(O)cc2nc2ccc(Br)cc21
At 1.2 µM
  growth inhibition: 14%
At 3.7 µM
  growth inhibition: 21%
At 11.0 µM
  growth inhibition: 40%
At 33.0 µM
  growth inhibition: 54%
At 100.0 µM
  growth inhibition: 64%

## CCCCCCCCC/C=C/C=C/C(=O)NCC(=O)NC1C(O)C(O)C(Nc2ncnc3nc[nH]c23)OC1C(O)CO (stereo not given)
At 1.2 µM
  growth inhibition: 4%
At 3.7 µM
  growth inhibition: 8%
At 11.0 µM
  growth inhibition: 11%
At 33.0 µM
  growth inhibition: 18%
At 100.0 µM
  growth inhibition: -11%

## c1ccc2c(c1)sc1nc3ccncc3nc12
At 1.2 µM
  growth inhibition: 2%
At 3.7 µM
  growth inhibition: 5%
At 11.0 µM
  growth inhibition: 4%
At 33.0 µM
  growth inhibition: 4%
At 100.0 µM
  growth inhibition: 7%

## CN1c2ccc(Cl)cc2C(=O)NC1c1ccc([N+](=O)[O-])s1 (stereo not given)
At 1.2 µM
  growth inhibition: 4%
At 3.7 µM
  growth inhibition: -2%
At 11.0 µM
  growth inhibition: -3%
At 33.0 µM
  growth inhibition: 92% (active)
At 100.0 µM
  growth inhibition: 97% (active)
